# Assays:
# Settings in all cases: Compound Concentration (nM):1000
# [1] = system: KIT-autoinhibited
# [2] = system: KIT
# [3] = system: LATS1
# [4] = system: LATS2
# [5] = system: LCK
# [6] = system: LIMK1
# [7] = system: LIMK2
# [8] = system: T1, LKB1
# T1 construct: gene STK11
# [9] = system: T2, LOK
# T2 construct: gene STK10
# [10] = system: LRRK2(G2019S)
# 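Note: KINOMEscan scanMAX binding as percent activity remaining versus control; lower means stronger binding.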
Structure (SMILES),Percent Control [1] [%],Percent Control [2] [%],Percent Control [3] [%],Percent Control [4] [%],Percent Control [5] [%],Percent Control [6] [%],Percent Control [7] [%],Percent Control [8] [%],Percent Control [9] [%],Percent Control [10] [%]
COc1cc(C)c(N(C)C(=O)CN(C)C)cc1Nc1nc(Nc2cccc(F)c2C(N)=O)c2cc[nH]c2n1 [GSK2219385],100,100,100,80,100,100,96,83,100,8.8
CCn1c(-c2nonc2N)nc2c(C#CC(C)(C)O)nc(OCCNC)cc21.Cl [GSK949675],100,100,65,11,100,100,100,70,100,100
NS(=O)(=O)c1ccc(Nc2ncc(-c3ccccc3)o2)cc1 [GW572399X],31,30,100,100,100,100,100,87,100,78
Cl.O=C(Nc1ccc(Oc2ccc3[nH]c(NC(=O)c4ccco4)nc3c2)cc1)Nc1cc(C(F)(F)F)ccc1F [GW683134A],83,0.4,100,97,6.3,76,84,87,0.1,66
COc1cc2ncn(-c3cc(O[C@H](C)c4ccccc4Cl)c(C(N)=O)s3)c2cc1OC [GSK237701A],100,49,99,86,52,100,54,75,0.3,69
O=C1Nc2ccc(C(=O)c3ccco3)cc2C1=Cc1cc(Cl)c(O)c(Cl)c1 [GW406108X],82,62,100,92,89,100,100,100,94,6.9
CCS(=O)(=O)c1ccc(OC)c(Nc2ncc(-c3cccc(OC)c3)o2)c1 [GW580509X],20,9.1,100,100,46,100,100,100,100,100
COc1ccc(COc2ccc(Cc3cnc(N)nc3N)cc2OC)cc1 [GW632580X],91,95,100,100,87,79,91,100,88,95
Cl.O=C(Nc1ccc(Oc2ccc3[nH]c(NC(=O)c4ccccc4)nc3c2)cc1)Nc1cc(C(F)(F)F)ccc1F [GW709042A],86,1.4,98,85,50,95,93,100,1,68

# — paper PMC7826789 (International Journal of Molecular Sciences, 2021)
